Screens from PubChem BioAssay.
HCMV antiviral: qHTS Assay for inhibitors of the human cytomegalovirus (HCMV) | HFF cells, HCMV-luciferase reporter, 72 h; hits give low values | activity change, negative = inhibition, % at 57.5 µM | 4.5% of 410,000 active | AID 1259415, 2018; in the data active = activity change below about -60%; inconclusive = no clear call, values can overlap the other calls; inactive = above about -39%
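Compounds were evaluated in HFFs infected with an HCMV luciferase reporter virus (MOI 1 PFU/cell). Luciferase in lysates collected 72 h post infection served as the replication measure.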
RE007 growth inh: qHTS Assay for Inhibitors of the HIV-1 protein Vpr | S. pombe RE007 Vpr strain, BacTiter-Glo ATP luminescence, 24 h | Potency, µM (highest dose often 92.2 µM), for the others: at the top dose activity change, negative = less growth, actives largely listed as inhibitors | 0.21% of 360,000 active | AID 651644, 2012; active = well fitted falling curve with a large enough effect; inconclusive = small, poorly fitted or top-dose-only effect; inactive = no such curve, though single readings can be large or run the other way; also: potency is read from the fitted curve at half-maximal effect; nearly all actives have a fitted effect of over 50% in size
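Fission yeast RE007 carrying one integrated HIV-1 vpr copy, seeded at OD 0.01 in PMG+AL medium with 23 nL pinned compound. Grown 24 h at 30 degrees; viability read by BacTiter-Glo luminescence after 5 min.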
Sm TGR inh: qHTS Assay for the Inhibitors of Schistosoma Mansoni Peroxiredoxins; purified TGR, DTNB reduction, TNB absorbance 405 nm; AID 485364, 2010; Schistosoma mansoni thioredoxin glutathione reductase (TGR), Q962Y6; Potency, µM (top dose mostly 114 µM), without a hit: at the top dose activity change, negative = inhibition, actives largely listed as inhibitors; 3% of 360,000 active; also: potency is read from the fitted curve at half-maximal effect; nearly all actives have a fitted effect of over 60% in size
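Kinetic colorimetric format: TGR-catalysed, NADPH-driven DTNB reduction monitored via TNB absorbance. Enzyme dispensed at 20 nM; compound exposure 15 min at room temperature before reaction start.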
FBPA Giardia inh: qHTS Assay for Inhibitors of Fructose-1,6-bisphosphate Aldolase from Giardia Lamblia. A8B2U2. purified Giardia FBPA. Potency, µM (doses to about 59.6 µM), for the others: at the highest dose activity, negative = inhibition, usual class: inhibitors. 0.71% of 290,000 active. AID 2451, 2010; also: potency is read from the fitted curve at half-maximal effect; nearly all actives have a fitted effect of over 55% in size
Target sequence (A8B2U2 whole entry, looked up): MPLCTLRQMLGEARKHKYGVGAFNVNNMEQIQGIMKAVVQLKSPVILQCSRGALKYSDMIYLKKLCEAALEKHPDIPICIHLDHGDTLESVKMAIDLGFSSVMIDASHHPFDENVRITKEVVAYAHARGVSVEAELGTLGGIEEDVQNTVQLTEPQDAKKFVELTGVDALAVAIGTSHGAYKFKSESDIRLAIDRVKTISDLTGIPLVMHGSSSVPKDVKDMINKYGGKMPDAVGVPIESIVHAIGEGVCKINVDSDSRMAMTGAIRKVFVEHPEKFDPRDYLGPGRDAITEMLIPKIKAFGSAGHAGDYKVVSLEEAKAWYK
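Giardia FBPA (40 nM reagent) was preincubated 10 min at RT with compound (up to 57.5 uM final), then substrate plus GAPDH/TPI/NAD/arsenate coupling system with diaphorase/resazurin was added; resorufin fluorescence (525/598 nm) was read after 20 min.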
FMDV inh: High Throughput Screening for Foot and Mouth Disease Virus Antivirals. 1.2% of 410,000 active. Potency, µM (doses to about 57.9 µM), without a hit: at the top dose activity change, negative = inhibition, actives largely listed as inhibitors. AID 1159524, 2015. FMDV antiviral cell-based qHTS; calls by dose curve; tested in HEK293T cells; also: read-out not given here; potency is read from the fitted curve at half-maximal effect; nearly all actives have a fitted effect of over 45% in size
Tb PYK inh: qHTS of Trypanosoma Brucei Inhibitors; TbPYK enzyme, Kinase-Glo Plus ATP luminescence, 45 min; AID 624173, 2012; 0.12% of 410,000 active; pyruvate kinase (Trypanosoma brucei), Q57TT1; Potency, µM (series often up to 76.8 µM), for inactives: at the top dose activity, negative = inhibition, most hits filed as inhibitors; also: potency is read from the fitted curve at half-maximal effect; nearly all actives have a fitted effect of over 50% in size
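Activity of T. brucei pyruvate kinase was followed by Kinase-Glo Plus luminescence after the enzyme reacted 45 min at room temperature with 130 uM ADP (final) and substrate. Test compounds were added before ADP at multiple concentrations.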
Numbers without * were called inactive. An excerpt weighted towards active compounds, which were near 7.7% of everything screened. Unless noted, calls follow the shape of the dose curve; as a rule, active = well fitted curve in the direction sought with a large enough effect; inconclusive = small, poorly fitted or top-dose-only effect, or another doubt; inactive = no such curve, though single readings can be large; an effect the other way counts as inactive or inconclusive. % is scaled to controls: 0 for no effect and ±100 for the full control effect.

Results for Cc1ccc(Cl)cc1Nc1nc(-c2sc(NC(=O)C(C)(C)C)nc2C)cs1 ?
HCMV antiviral: -72.9*; RE007 growth inh: -0.6%; Sm TGR inh: 2.7%; FBPA Giardia inh: -10.9%; FMDV inh: -21.5%; Tb PYK inh: 3.1%

How did CCOC(=O)/C=C/C(=O)OCC(=O)NCc1ccccc1 do in these assays?
HCMV antiviral: -21.9; RE007 growth inh: -17.6%; Sm TGR inh: 25.1µM*; FBPA Giardia inh: -1.7%; FMDV inh: -13.9%; Tb PYK inh: -2.3%

How did Cc1ccc(C(NC(=O)C2CCCCC2)c2c(O)ccc3ccccc23)cc1 (stereo not given) do in these assays?
HCMV antiviral: -66.4*; RE007 growth inh: 1.8%; Sm TGR inh: -3.2%; FBPA Giardia inh: -3.6%; FMDV inh: -20.8%; Tb PYK inh: -1.3%

Results for COc1cc(-c2c(-c3cc(OC)c(OC)c(OC)c3)noc2C)ccc1F ?
HCMV antiviral: -94.3*; RE007 growth inh: -0.4%; Sm TGR inh: -11.2%; FBPA Giardia inh: -17.8%; FMDV inh: -22.8%; Tb PYK inh: 0.4%

Results for c1ccc(-c2n[nH]c3c2oc2ccccc23)cc1 ?
FBPA Giardia inh: -5.6%; FMDV inh: 42.2%

Results for COc1ccc([C@@H]2[C@H](C(=O)N3CCCC3)CC(=O)N2C(=O)c2ccccc2)cc1 ?
HCMV antiviral: -3.6

How did CCOc1ccc(-c2ccc(NS(=O)(=O)c3ccc(C)cc3)cc2)nn1 do in these assays?
HCMV antiviral: -10.3; Sm TGR inh: 3.4%; FMDV inh: 29.4%; Tb PYK inh: -0.6%

How did CCC(C)C(=O)Nc1nc(C)c(-c2csc(Nc3ccc(Cl)cc3)n2)s1 (stereo not given) do in these assays?
HCMV antiviral: -90.4*; RE007 growth inh: 6.7%; Sm TGR inh: -9.7%; FBPA Giardia inh: -6.7%; FMDV inh: 0.0%; Tb PYK inh: 5.2%

How did COc1cccc(CN2CCN(Cc3ccc4c(NC(C)=O)cccc4n3)CC2CCO)c1 (stereo not given) do in these assays?
HCMV antiviral: 19.9; RE007 growth inh: -8.4%; Sm TGR inh: 20µM*; FBPA Giardia inh: -20.9%; FMDV inh: -15.3%; Tb PYK inh: 1.3%

Results for COc1ccc2c(c1)CCc1c(C(=O)Nc3c(C)nn(Cc4ccc(C)cc4)c3C)noc1-2 ?
HCMV antiviral: -96.3*; Sm TGR inh: 1.2%; FMDV inh: inconclusive; Tb PYK inh: -1.6%

Results for COc1ccc(C2=NN(C(=O)CCC(=O)O)C(c3ccc(OC)c(OC)c3)C2)cc1 (stereo not given) ?
HCMV antiviral: -102.5*; RE007 growth inh: 17.8%; Sm TGR inh: 22.4µM*; FBPA Giardia inh: 11.8%; FMDV inh: -11.9%; Tb PYK inh: 4.4%

Results for Cc1ccc(CNC(=O)Cn2cc3c(n2)-c2c(oc(C(=O)N4CCOCC4)c2C)CC3)cc1 ?
HCMV antiviral: inconclusive; Sm TGR inh: -11.2%; FMDV inh: inconclusive; Tb PYK inh: 1.6%

What do the screens show for `Cc1ccc(C)n1-c1ccc(N2CCOCC2)c([N+](=O)[O-])c1`?
HCMV antiviral: -30.6; RE007 growth inh: 1.3%; Sm TGR inh: 35.5µM*; FBPA Giardia inh: -13.7%; FMDV inh: -9.7%; Tb PYK inh: -7.0%

What do the screens show for `Cc1ccc(C)c(S(=O)(=O)NCc2ccncc2)c1`?
HCMV antiviral: -2.2; RE007 growth inh: 8.0%; Sm TGR inh: 7.1%; FBPA Giardia inh: -2.5%; FMDV inh: 15.2%; Tb PYK inh: 0.0%

Results for CCCC[C@@H]1CCCO[C@@](C(=O)NCC2CC2)(C(F)(F)F)C1 ?
FBPA Giardia inh: 2.3%
